Assay outcomes (PubChem)
Shown are actives, neighbours in structure and some others; about 18% of the full set was active somewhere.
DT40 TDP1 CPT = growth inhibition of DT40 Tdp1-/-;hTDP1 cells with camptothecin (screen for TDP1 inhibitors) | chicken DT40 Tdp1-/-;hTDP1 cells + 20 nM CPT, ATP luminescence, 48 h | Potency, µM (top dose mostly 46.2 µM), usual class: inhibitors | 12% of 420,000 active; also: nearly all actives have a fitted effect of over 55% in size
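Cell growth measured by CellTiter-Glo luminescence after a minimum 48 h, 37 C compound exposure with 20 nM CPT in Tdp1-knockout DT40 cells stably expressing hTDP1, seeded 400/well; qHTS titration format.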
TDP1 cell noCPT = qHTS for Inhibitors of human tyrosyl-DNA phosphodiesterase 1 (TDP1): qHTS in cells in absence of CPT; DT40 Tdp1-/- hTDP1 cells, no CPT, ATP luminescence, 48 h; Potency, µM (highest dose often 46.2 µM), actives largely listed as inhibitors; 15% of 420,000 active; AID 686978, 2013; also: nearly all actives have a fitted effect of over 55% in size
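Stably hTDP1-transfected Tdp1-null chicken DT40 cells were treated with library compounds minus camptothecin and grown for at least 48 hr at 37 °C, after which cellular ATP was quantified by luminescence.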
RORg inh = blocks mouse ROR gamma transcriptional activity | 5.4% of 310,000 active | Drosophila S2 Gal4-RORgamma UAS-luciferase reporter, 20 h | Potency, µM (doses to about 53.6 µM), usual class: inhibitors; also: nearly all actives have a fitted effect of over 60% in size
Target sequence (P51450 whole entry, looked up, the tested form may be a part): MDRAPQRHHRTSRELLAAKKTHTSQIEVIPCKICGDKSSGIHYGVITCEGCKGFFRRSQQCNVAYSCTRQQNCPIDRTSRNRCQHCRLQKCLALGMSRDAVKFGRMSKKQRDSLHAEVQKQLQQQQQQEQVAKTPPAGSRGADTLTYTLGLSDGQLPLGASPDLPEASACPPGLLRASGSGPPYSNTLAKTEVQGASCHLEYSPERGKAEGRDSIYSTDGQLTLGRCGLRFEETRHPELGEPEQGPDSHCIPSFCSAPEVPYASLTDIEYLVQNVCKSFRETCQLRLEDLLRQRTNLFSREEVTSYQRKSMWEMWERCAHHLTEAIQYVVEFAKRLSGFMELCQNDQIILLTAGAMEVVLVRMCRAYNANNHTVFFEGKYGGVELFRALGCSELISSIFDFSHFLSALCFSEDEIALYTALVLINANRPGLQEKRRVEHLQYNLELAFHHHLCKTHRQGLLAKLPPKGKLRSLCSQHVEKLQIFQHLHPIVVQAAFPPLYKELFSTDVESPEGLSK
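Schneider cells (Drosophila), stable Gal4 DBD–ROR gamma + UAS-luc; 1 hr cmpd preincubation; Cu2+ induction 700 uM final; 20 hr ambient; luminescence.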
VP16 counter = inhibits Gal4-VP16 luciferase reporter, ROR gamma counter-screen; Drosophila S2 Gal4-VP16 UAS-luciferase, luminescence, 20 h; Potency, µM (highest dose often 53.6 µM), hits mostly inhibitors; 3.5% of 310,000 active; AID 2546;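 also: Gal4-VP16 expression switched on by copper sulfate through the metallothionein promoter; nearly all actives have a fitted effect of over 50% in size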
IL1B secr inh = inhibitors of inflammasome signaling (IL-1 beta secretion) | activity change, % at 57.5 µM | THP-1 LPS/ATP IL-1B secretion, AlphaLISA, 16 h; active compounds read low | 4.7% of 360,000 active | AID 743279; in the data active = activity change below about -50%; inconclusive = mostly about -30% to -49%
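THP-1 cells pretreated 1 hr with compounds (up to 57.5 uM final), then stimulated with LPS (250 ng/mL final) plus ATP (1.25 mM final); secreted IL-1B measured by AlphaLISA after 16 hr, decreased signal indicating inhibition.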
LDHA block = LDHA (human) enzyme inhibition; P00338; purified LDHA, NADH/diaphorase-resazurin fluorescence; active compounds read low; activity change, % (values are at about 110 or 230 µM); 0.15% of 480,000 active; in the data active = activity change below about -30%; inconclusive = mostly about -25% to -30%
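Human LDH5 (2 nM) was incubated with 0.06 mM NADH and 0.2 mM pyruvate for 5 min at room temperature in Tris pH 7.4. Remaining NADH was coupled through diaphorase/resazurin, and resorufin fluorescence was read at 0 and 20 min.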
Numbers stand for hits; - = inactive; ? = inconclusive; . = not tested or not shown; ! = not confirmed by another sample. Unless noted, calls follow the shape of the dose curve; as a rule, active = well fitted curve in the direction sought with a large enough effect; inconclusive = small, poorly fitted or top-dose-only effect, or another doubt; inactive = no such curve, though single readings can be large; an effect the other way counts as inactive or inconclusive.

SMILES	DT40 TDP1 CPT	TDP1 cell noCPT	RORg inh	VP16 counter	IL1B secr inh	LDHA block
CCCCCOc1ccc(NC(=O)Cn2c(-c3nonc3N)nc3ccccc32)cc1	?	-	.	.	.	-
COc1ccc(/C=N/Nc2ncc(C(F)(F)F)cc2Cl)cc1OC	?	?	?	3.55µM	-	-
COc1ccc2cc(CCNC(=O)c3cc4ccccc4o3)c(=O)[nH]c2c1	21µM	?	-	-	-	-
CC[C@H](C)[C@H]1CNC(=S)N1CC1CCN(CCCC2CCCC2)CC1	?	?	.	.	-	-
COC(=O)Cn1ccc2cc(S(=O)(=O)N3CCCCC3)ccc21	21µM!	?	-	-	-	-
COC(=O)N1C(=O)[C@@](c2ccccc2)(C(C)C)N1C(=O)OC	16.4µM	?	10µM	-	?	-
O=C(c1ccccc1)c1ccc(OCC(=O)c2c[nH]c3ccccc23)cc1	.	.	.	.	.	-
Cc1ccc(-c2csc(C(O)(c3ccccc3)C(F)(F)F)n2)cc1C (stereo not given)	?	16µM	.	.	-	-
COc1ccc(S(=O)(=O)N2CCOCC2)cc1C(=O)NCC(c1ccccc1)c1ccccc1	?	?	.	.	-	-
CCCNc1c(NC(=O)Nc2ccc(OC)cc2)c(=O)oc2ccccc12	.	.	.	.	.	-
COc1ccc(-c2cc(C(=O)Nc3nc4ccccc4s3)c3ccccc3n2)cc1OC	15µM	?	-	-	-	-
Cc1c(Cl)cccc1NC(=O)C(C)C	.	.	.	.	.	-
Cc1ccc(C#CC[N+]2(CC#Cc3ccc(C)cc3)CCCCC2)cc1	0.46µM	0.029µM	?	7.1µM	-86	-
Cc1ccccc1Cn1c(=O)n(CC2CCC(C(=O)N3CCC(C)CC3)CC2)c(=O)c2sccc21 (stereo not given)	23.1µM	16.4µM	.	.	.	-
O=C(Nc1ccc(F)cc1)c1sc2cc(C(F)(F)F)cnc2c1-c1cccs1	?	18µM	-	-	-	-
CCCNC(=O)c1cc(C2CCCCN2C(=O)c2ccc(C#N)cc2)on1 (stereo not given)	-	-	.	.	-	-
C=C(C)C1CCC2(COC(=O)CCC(=O)O)CC[C@]3(C)C(CCC4[C@@]5(C)CCC(OC(=O)CCC(=O)O)C(C)(C)C5CC[C@]43C)C12 (stereo not given in full)	.	.	.	.	.	-
O=C(NCCNC(=O)C1CC1)c1cc2ccccc2[nH]1	.	.	.	.	.	-
CC(C)CC(=O)Nc1cc(-c2ccccc2F)nn1-c1ccccc1	26µM	12µM	.	.	.	-
O=C(NC1CCS(=O)(=O)C1)Oc1ccccc1 (stereo not given)	?	26µM	-	-	-	-
Cc1nc2c(C)cccc2cc1C(=O)N/N=C/c1ccc(N(C)C)cc1	5.8µM	12µM	-	-	-	-
O=S(=O)(c1ccccc1)N1CCC2(CC1)CN(c1ccncc1)C2	?	9.2µM	-	-	.	.
CC1(C)CC(=O)C(C(C2=C(O)CC(C)(C)CC2=O)c2cccs2)C(=O)C1 (stereo not given)	?	?	?	-	-96	-
CC(C)C[C@H]1CN([C@@H](Cc2ccc(O)cc2)CN2CCC[C@@H]2CN2C(=O)C(=O)NC[C@@H]2Cc2ccccc2)C(=O)C(=O)N1CC1CCCCC1	?	?	.	.	?	-
CNC(=S)NCc1ccc(C(=O)OC)cc1	.	.	.	.	.	-
SMILES	DT40 TDP1 CPT	TDP1 cell noCPT	RORg inh	VP16 counter	IL1B secr inh	LDHA block
Cc1cc2ncn(/N=C/c3ccc4c(c3)OCO4)c2cc1C	?	?	-	?	-	-
Cc1cc(-n2c(=O)c3sccc3n(CC(=O)NC3CCc4ccccc43)c2=O)ccc1F (stereo not given)	.	.	.	.	.	-
CCCn1nnc(NC(=S)NC(=O)c2ccc(-c3ccc(Br)cc3)o2)n1	?	?	0.79µM	2.5µM	-	-
Cc1ccc(C)c(NC(=O)Cc2coc3cc4c(cc23)CCC4)c1	-	-	-	-	-	-
CCOc1cc2c(cc1/C=C1\NC(=O)NC1=O)OCO2	.	.	.	.	.	-
COc1ccc(-c2c(C)cc3oc(=O)cc(-c4ccccc4)c3c2C)cc1	23µM	?	-	-	-	-
CN1CCN(c2ccc([N+](=O)[O-])cc2NC(=O)c2ccccc2Cl)CC1	-	-	-	-	-	-
CCc1ccc(OCC(=O)N(Cc2ccco2)Cc2ccccc2Cl)cc1	?	13µM	.	.	.	-
Cc1cccc(NC(=O)C(C)(C)c2ccc(Cl)cc2)n1	.	.	.	.	.	-
COc1cccc(CNC(=O)c2cc(C3CC3)nc3onc(C)c23)c1	.	.	.	.	.	-
CC(C)(C)OC(=O)NNC(=S)NCc1ccc(Cl)cc1	-	?	14µM	?	-	-
C=CCN(c1ccccc1Cl)S(=O)(=O)c1cccc(C(=O)NCCc2ccc(OC)cc2)c1	?	20.6µM	-	-	-	-
CCc1ccc(NC(=O)c2ccc(F)c(S(=O)(=O)NC3CCCCCC3)c2)cc1	?	20.6µM	.	.	.	-
O=C(/C(=N/N=C/c1ccc(O)c(O)c1)c1ccccc1)c1ccccc1	7.3µM	8.2µM	-	?	-76	-
Cc1ccc(C(=O)/C(=C\c2ccc(Cl)c(Cl)c2)c2nc3ccccc3o2)cc1	.	.	.	.	.	-
CN(CC(=O)N1CCN(c2cccc(Cl)c2)CC1)S(=O)(=O)c1cccs1	?	16µM	-	-	?	-
CC(C)CCNC(=O)c1ccc(CSCc2cccc(F)c2)o1	?	-	-	-	-63	-
NC(N)=N/N=C/c1ccc(Br)cc1	2.6µM	4.1µM	-	-	?	-
Cc1ccc(-c2noc(-c3ccc(Br)o3)n2)s1	.	.	.	.	.	-
Cc1c(NC(=O)Nc2ccc(Cl)c(Cl)c2)sc(=S)n1C	26µM	?	.	.	-97	-
O=C(NC1CCCCC1)c1ccc(CSc2nc3cccnc3n2Cc2cccc(F)c2)cc1	10µM	5.2µM	.	.	.	-
COc1ccc(-c2cc(C3CCN(Cc4ccc([N+](=O)[O-])cc4)CC3)[nH]n2)cc1	-	?	-	-	-84.0	-
CCOc1ccc(/C=C2/Sc3ccc(C(=O)N4CCN(C(=O)c5ccco5)CC4)cc3N(C)C2=O)cc1OC	.	.	-	-	.	.
N#Cc1cccc(C(c2nnnn2CCc2ccccc2)N2CCN(C3CCCCC3)CC2)c1 (stereo not given)	?	17.8µM	?	-	?	-
O=C(O)CCc1cccc(Br)c1	.	.	.	.	.	-
O=C(NCCCN1CCN(c2cccc(Cl)c2)CC1)c1ccc2nc(Cc3ccccc3)oc2c1	23µM	15µM	.	.	.	-
Cc1ccc([N+](=O)[O-])c(OCCCN2CCCCCC2)c1	?	?	-	-	-	-
COc1ccccc1N1CCN(CCCS(=O)(=O)c2ccc(Cl)cc2)CC1	.	.	.	.	.	-
CCCCCCCCCC[n+]1ccc(/C=C/c2c(C)[nH]c3ccccc23)c2ccccc21	0.79µM	1µM	.	.	.	.
